Cycloheximide cs: counter-screen for Shiga toxin inhibitors: cycloheximide protein synthesis inhibition. AID 2314. cell reporter, cycloheximide protein synthesis inhibition counterscreen. max response, %. hit rate 12% among 300,000; in the data active = max response mostly above about 13%, no sharp cut-off; inactive = mostly below about 14%; also: read at 38.3 µM for the half of the compounds with a filed dose; 0% is about no effect
Shiga inhibitor: inhibitors of Shiga toxin in Vero cells; Vero cells, Shiga toxin protein synthesis inhibition reporter; inhibition, % at 38.7 µM; hit rate 9.2% among 290,000; AID 2315; in the data active = inhibition mostly above about 28%, no sharp cut-off; inactive = mostly below about 43%; also: 0% is about no effect
Pf growth 48h: P. falciparum growth inhibition at 48 hours (one generation) | AID 504832 | P. falciparum luciferase growth in erythrocytes, 48 h | Potency, µM (highest dose often 28.7 µM), inactives show at the highest dose activity change, negative = inhibition, actives largely listed as inhibitors | hit rate 5.9% among 310,000; also: potency is read from the fitted curve at half-maximal effect; % is scaled to controls: 0 for no effect and ±100 for the full control effect
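Firefly luciferase activity from engineered P. falciparum reports growth; inhibitors lower the luminescent signal. Cultures contained 2% hematocrit erythrocytes at 0.1% final parasitemia.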
Pf growth 96h: P. falciparum growth inhibition at 96 hours | P. falciparum luciferase reporter growth, 96 h | Potency, µM (top dose mostly 28.7 µM), for the others: at the highest dose activity change, negative = inhibition, actives largely listed as inhibitors | hit rate 6.9% among 320,000; also: potency is read from the fitted curve at half-maximal effect; % is scaled to controls: 0 for no effect and ±100 for the full control effect
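Erythrocytes infected with luciferase-expressing P. falciparum were dispensed at 2% hematocrit and 0.05% parasitemia (final), then incubated with compounds 96 hours at 37 C in 5% CO2. Luminescence after detection reagent addition reported growth.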
HCMV inh: inhibitors of human cytomegalovirus | hit rate 4.5% among 410,000 | AID 1259415 | HFF cells, HCMV-luciferase reporter, 72 h; active compounds read low | activity change, negative = inhibition, % at 57.5 µM; in the data active = activity change below about -60%; inconclusive = no clear call, values can overlap the other calls; inactive = above about -39%; also: % is scaled to controls: 0 for no effect and ±100 for the full control effect
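Steps: HFFs plated, 16 h 37C; compounds added; HCMV-luciferase added to MOI 1 PFU/cell; 72 h 37C; OneGlo reagent, 5 min room temperature; luminescence read, normalized to controls.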
HCV inh: blocks hepatitis C virus; Huh7.5.1 HCVcc-Cre infection, luciferase reporter, 44 h; Potency, µM (top dose mostly 41.8 µM), without a hit: top-dose activity change, negative = inhibition, hits mostly inhibitors; hit rate 3.4% among 340,000; AID 651820; also: potency is read from the fitted curve at half-maximal effect; % is scaled to controls: 0 for no effect and ±100 for the full control effect
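Cells seeded at 1,000/well and cultured 4 h, then compounds added followed by HCVcc-Cre virus (~0.5 moi). After 44 h further culture, luciferase substrate was added, plates held 15 min at room temperature, and luminescence read for 15 sec.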
Numbers without * were called inactive; i = inactive; ? = inconclusive; nt = not tested or not shown. The list is not random: actives were taken first. Their share in the collection is about 21%. Unless noted, calls follow the shape of the dose curve; as a rule, active = well fitted inhibition curve with a large enough effect; inconclusive = small, poorly fitted or top-dose-only effect, or another doubt; inactive = no such curve, though single readings can be large or run the other way.

SMILES | Cycloheximide cs | Shiga inhibitor | Pf growth 48h | Pf growth 96h | HCMV inh | HCV inh
Cc1ccc2c(c1)c1c(n2CC(O)CN2C(=O)CNC2=O)C(=O)CCC1 (stereo unspecified) | -2 | -6 | nt | ? | -2 | ?
CCC(C)OC(=O)/C(C#N)=C\c1ccc(-c2cccc(C(F)(F)F)c2)o1 (stereo unspecified) | nt | nt | nt | nt | 10 | nt
O=C(c1ccc2oc(CCCc3ccccc3)nc2c1)N1CCCCC1CO (stereo unspecified) | 38* | 55* | 30% | -1% | 61 | 0%
NC(=O)c1c(NC(=O)Cc2cccs2)sc2c1CCC2 | 16* | 19* | 36% | 38% | -17 | ?
O=C(NC(=S)NCC1CCCO1)c1ccc([N+](=O)[O-])cc1 (stereo unspecified) | 9 | 10 | 25% | 0.59µM* | 14 | 14%
COC(=O)c1cc(-c2ccc(Br)cc2)c2c(=O)n(C)c(=O)n(C)c2n1 | -4 | -5 | -11% | 5.9µM* | 12 | 5%
CC(C)c1ccc(NC(=O)CNS(=O)(=O)c2ccc(F)cc2)cc1 | 11 | 6 | ? | 26% | -15 | -27%
CC(C)N1CCc2c(sc(NC(=O)C3CCCCC3)c2C(N)=O)C1 | -4 | -10 | ? | ? | -79* | ?
CN(C)c1ccc(/C=N/NC(=O)Cn2nnc3ccccc32)cc1 | 15 | 27 | 21% | 59% | -6 | 18%
COC(=O)c1scc(S(=O)(=O)C(C)C)c1N/N=C(\C#N)C(=O)c1ccc(Cl)cc1 | 0 | -5 | ? | -3% | ? | ?
CCC1=NN=C(c2ccc(F)cc2)C(c2c[nH]c3ccccc23)N1O (stereo unspecified) | 28 | 74* | ? | -70% | 140 | -27%
O=C(CSc1nnc(CCc2nc3ccccc3[nH]2)n1-c1ccccc1)NCc1ccco1 | 5 | -2 | -15% | ? | 16 | 4%
COc1ccc2c(C)c(CC(=O)NCc3ccccc3Cl)c(=O)oc2c1OC | nt | nt | nt | nt | -7 | nt
CC1CCCN(C(=O)CSc2nc3ncccc3[nH]2)C1 (stereo unspecified) | 15* | 33* | 14% | -1% | 26 | ?
CCCCOc1c(Cl)cc(C(=O)N2CCN(CC(=O)N3CCCC3)CC2)cc1OCC | nt | nt | 12µM* | ? | -29 | 10µM*
CC[C@H](C)[C@H](NC(=O)[C@H](Cc1ccc(O)cc1)NC(=O)[C@H](Cc1cnc[nH]1)NC(=O)[C@H](CCCNC(=N)N)NC(=O)[C@H](CC(C)C)NC(=O)[C@H](C)NC(=O)[C@H](CO)NC(=O)[C@H](Cc1ccc(O)cc1)NC(=O)[C@H](Cc1ccc(O)cc1)NC(=O)[C@H](CCCNC(=N)N)NC(=O)[C@H](C)NC(=O)[C@H](CC(C)C)NC(=O)[C@H](CC(=O)O)NC(=O)[C@H](CCC(=O)O)NC(=O)[C@H](C)NC(=O)[C@@H]1CCCN1C(=O)[C@H](C)NC(=O)[C@H](CC(=O)O)NC(=O)[C@H](CCC(=O)O)NC(=O)CNC(=O)[C@@H]1CCCN1C(=O)[C@H](CC(N)=O)NC(=O)[C@H](CC(=O)O)NC(=O)[C@@H]1CCCN1C(=O)[C@H](CCCCN)NC(=O)[C@@H](N)CO)C(=O)N[C@@H](CC(N)=O)C(=O)N[C@@H](CC(C)C)C(=O)N[C@H](C(=O)N[C@H](C(=O)N[C@@H](CCCNC(=N)N)C(=O)N[C@@H](CCC(N)=O)C(=O)N[C@@H](CCCNC(=N)N)C(=O)N[C@@H](Cc1ccc(O)cc1)C(N)=O)[C@@H](C)O)[C@@H](C)CC | -6 | 10 | nt | nt | nt | nt
CN(CCc1cnn(C)c1)C(=O)C1CCC(=O)N(CC2CCCCC2)C1 (stereo unspecified) | 1 | -11 | -17% | 2% | -3 | 5%
CCCCNC(=O)c1c[nH]c2ccc(S(=O)(=O)N3CCOCC3)cc2c1=O | 10 | 26 | ? | -30% | -22 | ?
O=c1cc(NCc2ccccc2)nc2ccccn12 | 17* | 38 | 167% | 20% | -35 | -11%
COc1cccc(C(O)c2ncc(-c3ccc(Cl)cc3)[nH]2)c1 (stereo unspecified) | nt | nt | nt | nt | 16 | nt
Cc1ccc(Nc2ncccc2C(=O)O)cc1C | 21* | 92* | 39% | 87% | 94 | 15%
CCOC(=O)N1CCN(C(=O)CSc2nc3c([nH]c4ccccc43)c(=O)n2CCOC)CC1 | -1 | -5 | ? | 12µM* | 147 | -23%
CCn1c(SCC(=O)Nc2ccccc2-c2ccccc2)nnc1-c1ccoc1C | 9 | 13 | ? | 12µM* | -26 | ?
COc1ccc(N2CC(NS(=O)(=O)c3ccc(F)cc3)CC2=O)cc1 (stereo unspecified) | nt | nt | 20% | 20% | 23 | 10%
Cc1c(C(=O)NCCn2ccc3ccccc32)cccc1[N+](=O)[O-] | 4 | -4 | ? | ? | -19 | -4%
SMILES | Cycloheximide cs | Shiga inhibitor | Pf growth 48h | Pf growth 96h | HCMV inh | HCV inh
CC(C)=CCOc1ccc(/C=C/C(=O)c2ccc(OCC=C(C)C)cc2OCC(=O)O)cc1 | 7 | 21 | -12% | -17% | nt | nt
O=C(/C=C/c1c(F)cccc1Cl)NCc1ccco1 | 39* | 182* | 13% | 113% | -21 | -3%
CCC1CCCCN1C(=O)CSc1nnc(CNC(=O)c2c(F)cccc2Cl)o1 (stereo unspecified) | -3 | 13 | -10% | -9% | -7 | 1%
C=CCOC(=O)C1=C(C)NC(=O)NC1c1ccc(OCC)cc1 (stereo unspecified) | -2 | -4 | ? | 9% | 7 | 7%
COc1ccccc1N(CC(=O)N(c1ccccc1)C(C)C)S(=O)(=O)c1cccs1 | 0 | 5 | -11% | 9.3µM* | 46 | -30%
CCN(CC)CC#CC(OC)(c1ccccc1)c1ccccc1 | 1 | -5 | ? | ? | -63* | 13%
COC(=O)Cn1c(=O)c(C(=O)CCl)c(N)n(Cc2ccccc2)c1=O | -7 | -11 | ? | 9% | ? | ?
CCOC(=O)c1cccc(NC(=O)CSc2cc(=O)n(C)c3ccccc23)c1 | nt | nt | nt | nt | -16 | nt
O=C(Nc1c(F)cc(F)cc1Br)c1cc(-c2ccccc2)on1 | 16* | nt | 51% | 1% | -29 | ?
COc1ccc(CCN2C(=S)NC3CC2(C)Oc2ccc([N+](=O)[O-])cc23)cc1OC (stereo unspecified) | -5 | -6 | nt | 12µM* | -7 | 4.5µM*
Fc1ccc(OCc2cc(-c3ccccc3)no2)cc1 | 69* | 90* | nt | 81% | 28 | -3%
Cc1ccc(NC(=O)C2CC3CCC2C3)c(Br)c1 (stereo unspecified) | 33* | 83* | 95% | 12% | 136 | -5%
C=CCOc1cccc(/C=N/NC(=O)CN(c2cc(Cl)ccc2OC)S(=O)(=O)c2ccc(C)c([N+](=O)[O-])c2)c1 | -2 | -4 | ? | 1.2µM* | -5 | ?
CCCc1oc2ccc(NS(=O)(=O)c3ccc(OC)cc3)cc2c1C(=O)OCC | nt | nt | nt | nt | -83* | nt
Cn1cc(C(=O)N/N=C/c2c(O)ccc3ccccc23)ccc1=O | -1 | 8 | 2.6µM* | 28% | -99* | 4.5µM*
CN(C)c1nc(N(C)C)nc(N2CC(=O)N(c3ccccc3)C2=N)n1 | -9 | -4 | 2.9µM* | 126% | -35 | -15%
Cc1cccc2c(C(=O)O)c3cccc(C)c3nc12 | nt | nt | nt | nt | 9 | 16%
CCc1ccccc1NC1c2ccccc2C(=O)N1c1cc(C)ccn1 (stereo unspecified) | 1 | 25 | 13µM* | 50% | 7 | 5%
CCc1ccccc1N(CC(=O)NC(C)C)C(=O)CCC(=O)Nc1nccs1 | -1 | -8 | ? | -1% | -8 | -17%
CCOc1ccc(NC(=O)CN(C)C(=O)c2cc(S(=O)(=O)N(C)C)ccc2N2CCCC2)cc1OCC | nt | nt | 10µM* | -19% | -7 | 21%
CCN(CC)CCCN1C(=O)C(=O)/C(=C(/O)c2ccc(C)cc2)C1c1ccccn1 (stereo unspecified) | -3 | 8 | 6% | 3.3µM* | 34 | 3%
COc1cc2c(cc1OC)C1O[C@](c3ccsc3)(C2)OC2=C1C(=O)CC(C)(C)C2 | 0 | i | ? | ? | nt | nt
O=C(CS(=O)(=O)c1ccc(Cl)cc1)Nc1nccs1 | nt | nt | nt | nt | -15 | nt

Bioassay records: PubChem, National Center for Advancing Translational Sciences (NCATS)
